# MEP2 TOR yeast: alters MEP2-GFP fluorescence in TOR pathway yeast screen. S. cerevisiae MEP2-GFP strain, flow cytometry GFP, 3 h; 100% = DMSO control level. GFP response vs DMSO, % at 10 µM. hit rate 0.51% among 330,000. AID 2016;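 active = GFP response versus DMSO above a set limit, roughly screen mean plus 3 SD, cut at about 180% in these data; inconclusive = fewer than 70 cells counted for a yeast strain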;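 also: median GFP fluorescence of the barcode-gated MEP2-GFP cells per well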
# AGP1 TOR yeast: yeast TOR pathway AGP1-GFP modulation. S. cerevisiae AGP1-GFP multiplex flow cytometry, 3 h; GFP as percent of DMSO wells. GFP response vs DMSO, % at 10 µM. hit rate 0.02% among 320,000;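 active = GFP response relative to DMSO above a set limit, near screen average plus 3 SD, cut at about 150% in these data; inconclusive = fewer than 70 cells counted for the yeast strain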;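 also: median GFP channel fluorescence of the gated AGP1 strain per well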
# CIT2-GFP yeast: yeast TOR pathway CIT2-GFP modulation | GFP response vs DMSO, % at 10 µM | S. cerevisiae CIT2-GFP strain, flow cytometry, 3 h; 100 means same as DMSO wells | hit rate 0.065% among 320,000;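 active = GFP response relative to DMSO above a set limit, near the screen mean plus 3 SD, cut at about 150% in these data; inconclusive = Fewer than 70 cells measured for a yeast strain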;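 also: ratio of well median GFP fluorescence to mean of DMSO wells on the plate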
# RPL19A-GFP yeast: alters RPL19A-GFP fluorescence in TOR pathway yeast screen | AID 2025 | percent response vs DMSO, % at 10 µM | S. cerevisiae RPL19A-GFP strain, flow cytometry, 3 h; stronger effect = lower value | hit rate 0.3% among 330,000;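 active = percent response vs DMSO below 50%; inconclusive = fewer than 70 events counted for the yeast strain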;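 also: median channel GFP fluorescence of the barcoded RPL19A-GFP strain; ratio of sample median GFP to plate DMSO average so 100% = DMSO; lower means less RPL19A-GFP as with rapamycin TOR inhibition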
# LAP4 TOR yeast: alters LAP4-GFP fluorescence in TOR pathway yeast screen; hit rate 0.34% among 320,000; S. cerevisiae LAP4-GFP multiplex, flow cytometry GFP, 3 h; median GFP as percent of DMSO wells; GFP response vs DMSO, % at 10 µM; AID 2023;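 active = GFP response vs DMSO above a set limit, about the screen mean plus 3 SD, cut at about 150% in these data; inconclusive = under 70 cell events counted for the yeast strain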
# * = called active by the depositor; ? = inconclusive; . = not tested or not shown; [ ] = another dose, or the depositor's remark. This is a sample that favours compounds with a hit; in the whole collection about 0.93% have one here.
SMILES,MEP2 TOR yeast,AGP1 TOR yeast,CIT2-GFP yeast,RPL19A-GFP yeast,LAP4 TOR yeast
CN(C)P(=NC(=S)c1cccn1C)(N(C)C)N(C)C,215.8*[may fluoresce violet],15.6,?,91.0,82.7
Cc1ccc(-c2cc(-c3ccc(C)cc3)[n+](-c3ccccc3)c(-c3ccc(C)cc3)c2)cc1,255.3*[may fluoresce violet],?,?,39.8*[may fluoresce violet],65.1
COc1ccc(N=Nc2c(O)[nH]c(=S)[nH]c2=O)cc1,90.1,?,?,19.7*[may fluoresce violet],161.8*[may fluoresce violet]
O=C(O)Cn1cc(/C=C2\C(=O)NC(=O)N(c3ccc(Br)cc3)C2=O)c2ccccc21,105.0,94.2,95.1,102.4,108.8
CC1(C)C2([N+](=O)[O-])CN3CN(C2)CC1([N+](=O)[O-])C3,99.3,105.6,99.2,97.3,104.2
CCCC(=O)c1cc(CP(=O)(OCC)OCC)oc1C,?,.,.,42.0*[may fluoresce violet],.
CN1C(=O)N(C)C(=O)C(CCc2ccncc2)(Cc2ccc3c(c2)OCO3)C1=O,102.2,108.1,103.5,97.7,100.3
Cc1ccc(N2C(=O)NC(=O)/C(=C\c3cn(CC(=O)O)c4ccccc34)C2=O)cc1,100.9,161.1*,107.3,103.8,95.7
O=c1ccc2cc(O[C@@H]3O[C@@H](CO)[C@H](O)[C@@H](O)[C@@H]3O)c(O)cc2o1,840.1*[may fluoresce violet],?,?,34.0*[may fluoresce violet],121.4
O=C(COC(=O)Cc1ccccc1)Nc1ncc(Cl)cc1Cl,283.6*[may fluoresce violet],26.8,?,.,92.1
CC[C@H]1C2C[C@H]3[C@@H]4N(C)c5ccccc5C45C[C@H](C2[C@H]5O)N3[C@@H]1O (some centres undefined),389.3*[may fluoresce violet],?,?,36.8*[may fluoresce violet],107.3
COc1ccc2c3c([nH]c2c1)C(C)NCC3 (centres undefined),304.7*[may fluoresce violet],20.8,?,101.0,105.7
CCN1C(=O)NC(=O)/C(=C\c2cn(CC(=O)N3CCCC3)c3ccccc23)C1=O,181.4*,100.6,101.2,132.1,121.5
COc1ccc2c(c1)c(C(=O)C(C)N1CCCCC1)c(C)n2C (centres undefined),492.6*[may fluoresce violet],?,?,17.4*[may fluoresce violet],84.2
O=C(COC(=O)Cc1ccccc1)Nc1ccc(Cl)cn1,110.5,110.6,98.1,100.5,110.4
O=C(Nc1ccc(Cl)cc1)N1CC2CC(C1)c1cccc(=O)n1C2 (centres undefined),96.2,104.0,95.6,100.4,94.8
CCC1C2CC3C4N(C)c5ccccc5C45CC(C2C5O)N3[C@@H]1O (some centres undefined),103.0,101.2,103.0,106.7,97.3
CCOC(=O)c1c(C)n(C(C)C)c2ccc(OC)cc12,100.5,98.8,101.0,104.0,98.2
CC1=Nc2cc(C(=O)N3CCC4(CC3)OCCO4)ccc2Sc2ccc(Cl)cc21,92.6,103.0,96.3,99.5,95.2
CCCC1C(C#N)=C(N)Oc2c1c(=O)oc1ccccc21 (centres undefined),414.6*[may fluoresce red and violet],?,?,?,?
O=C1NC(=O)N(CCC2=CCCCC2)C(=O)/C1=C/c1ccc(O)cc1,97.4,97.2,95.7,101.4,92.8
CCCCn1c(O)c(C=NCCN2CCCCC2)c(=O)[nH]c1=O,218.5*[may fluoresce violet],26.4,?,64.2,72.0
Nc1cc(C(=O)Nc2ccc(Cl)cc2)ccc1N1CC2CC(C1)c1cccc(=O)n1C2 (centres undefined),251.3*[may fluoresce violet],?,?,40.2*[may fluoresce violet],46.4
COc1ccc(NC(=S)NC(NC(=O)CF)C(Cl)(Cl)Cl)cc1[N+](=O)[O-] (centres undefined),113.7,89.6,100.4,90.1,106.0
CCN1C(=O)NC(=O)/C(=C\c2cn(CC(=O)N3CCCCC3)c3ccccc23)C1=O,105.6,100.1,110.3,105.2,102.6
O=C1NC(=O)N(CCC2=CCCCC2)C(=O)/C1=C/c1cccs1,84.2,82.7,66.7,92.4,184.9*
CCCCCOc1ccc(C)cc1CN(CCCl)CCCl,99.3,99.8,91.5,95.9,111.0
COc1ccc2[nH]c3c(c2c1)CCNC3C (centres undefined),107.7,99.2,108.9,103.6,98.0
COc1ccc(CCNC(=O)c2c(N)n(CCN3CCOCC3)c3nc4ccccc4nc23)cc1,561.6*[may fluoresce violet],?,?,17.4*[may fluoresce violet],107.3
CC1=CC(=O)C2=C(C)C[C@H](O)[C@@H]3[C@H](OC(=O)[C@H]3C)[C@@H]12,195.9*[may fluoresce violet],?,?,42.8*[may fluoresce violet],96.8

# Screening data from PubChem.
